FBW7 activator: FBW7 E3 ligase activators, primary screen, biochemical, AlphaScreen, human; hit rate 0.13% among 650,000; AID 1259310, 2017; normalized activity (activation), % at 26.1 µM; AlphaScreen FBW7–phospho-cyclin E peptide binding, activator screen; in the data active = normalized activity above about 1.9%;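 also: purified mutant Fbw7 with reduced substrate affinity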
MITF inh: MITF inhibitors, primary screen, biochemical, AlphaScreen, human; Microphthalmia-associated transcription factor (Homo sapiens), O75030; AlphaScreen MITF homodimerization, bead proximity signal; inhibition, % at 2.6 µM; hit rate 0.91% among 650,000; AID 1259374, 2018; in the data active = inhibition above about 50%
GPR151 activ: activators of human GPR151, primary screen, cell-based, PathHunter beta-arrestin, luminescence. PathHunter beta-arrestin GPR151 cells. activation, % at 11.2 µM. hit rate 1% among 650,000. AID 1508602, 2020. G-protein coupled receptor 151 (Homo sapiens), Q8TDV0; in the data active = activation above about 4.9%
TEAD-YAP block: TEAD-YAP interaction inhibition, primary screen, TEAD-YAP interaction inhibitor project, luminescence, HEK-TIYL cells | inhibition, % at 9.12 µM | hit rate 1.4% among 640,000 | TEAD-Gal4/YAP UAS-luciferase luminescence; in the data active = inhibition above about 32%
GPR151 confirm: GPR151 activators, triplicate retest, confirmation, cell-based, PathHunter beta-arrestin, luminescence; activation, % at 11.2 µM; GPR151 PathHunter beta-arrestin cells, 90 min; % of EA-reagent control over plate median; shares compounds with GPR151 activ; 6,700 tested, under 10 active; AID 1508609, 2020;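 active = mean percent activation across replicates above the confirmation screen cutoff of 4.91%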
GPR119 counter: GPR119 activators in beta-arrestin cells, counter-screen for GPR151 activator project, cell-based, PathHunter beta-arrestin, luminescence, triplicate | shares compounds with GPR151 activ | 90 min; 0 = compound-well median, 100 = enzyme-acceptor control | activation, % at 11.2 µM | hit rate 0.3% among 6,700;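 active = mean percent activation in the counterscreen above 29.09%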;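 also: counterscreen on off-target GPR119 to flag nonselective hits from the GPR151 activator screen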
Target sequence (Q8TDV5 whole entry, looked up): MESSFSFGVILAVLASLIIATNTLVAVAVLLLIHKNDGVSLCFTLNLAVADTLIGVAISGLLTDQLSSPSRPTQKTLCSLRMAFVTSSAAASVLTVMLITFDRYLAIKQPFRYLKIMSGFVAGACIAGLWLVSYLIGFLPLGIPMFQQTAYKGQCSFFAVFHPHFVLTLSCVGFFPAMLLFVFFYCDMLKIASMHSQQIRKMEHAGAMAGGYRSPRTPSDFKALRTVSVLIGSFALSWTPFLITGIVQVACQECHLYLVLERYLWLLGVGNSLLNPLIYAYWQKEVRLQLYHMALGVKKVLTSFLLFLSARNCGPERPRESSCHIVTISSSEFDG
Of the large screens only hits and unclear results are named; the others gave an inactive call (follow-up assays come after a bar, where shown). Sampled rows, rich in hits. Any-hit rate of the full collection: about 3.5%.

CCSc1nc2sccn2c(=O)c1C(=O)NCc1ncc(C(F)(F)F)cc1Cl	none
CC(=O)NC(NC(=O)c1ccc(Cl)cc1)C(Cl)Cl (configuration not stated)	GPR151 activ 6.9 | GPR151 confirm inactive | GPR119 counter inactive
Cc1ccc(/C=N/n2c(C)n[nH]c2=S)o1	GPR151 activ 6.4 | GPR151 confirm inactive | GPR119 counter inactive
COc1ccc(-c2nc3ccccc3c(=O)n2CC(=O)Nc2ccc(N(C)C)cc2)cc1OC	none
COC(=O)CN1C(=O)C2(C(C#N)=C(N)Oc3n[nH]c(-c4ccc(C)cc4)c32)c2ccccc21 (configuration not stated)	none
O=C1NC2(CCN(Cc3cccc4cccnc34)CC2)Oc2ccccc21	none
O=C1/C(=C\c2cccnc2)Oc2cc(O)ccc21	none
CC(C)c1ccc2oc(-c3cc(NC(=O)c4cc5ccccc5o4)ccc3Cl)nc2c1	none
O=C1N[C@@H](Cc2c[nH]c3ccccc23)C(=O)N2CCN(C(=O)Oc3ccc(F)cc3)C[C@H]12	GPR151 activ 14 | GPR151 confirm inactive | GPR119 counter inactive
C/C(=N\NC(=S)NCc1ccco1)c1cccc([N+](=O)[O-])c1	GPR151 activ 5.0 | GPR151 confirm inactive | GPR119 counter inactive
O=C(C1CC1)N1CCc2cc(S(=O)(=O)N3CCCCC3)ccc21	none
O=C1CCCN1CCCNc1nc(N2CCc3ccccc3C2)nc2c1ncn2CCN1CCCC1=O	none
Cc1ccc(-n2c(C)cc(/C=N/Nc3ccccn3)c2C)cc1	GPR151 activ 5.5 | GPR151 confirm inactive | GPR119 counter inactive
Cc1ccccc1NC(=O)CN(c1ccc(Cl)cc1C)S(C)(=O)=O	GPR151 activ 5.3 | GPR151 confirm inactive | GPR119 counter inactive
COc1ccc(S(=O)(=O)NCC2CCCN(C(=O)c3sccc3C)C2)cc1 (configuration not stated)	GPR151 activ 5.5 | GPR151 confirm inactive | GPR119 counter inactive
O=C(NCc1ccccc1)c1ccccc1Nc1ccnc(Nc2ccc(N3CCOCC3)cc2)c1	GPR151 activ 11, TEAD-YAP block 37 | GPR151 confirm inactive | GPR119 counter inactive
CC(C)(C)NC(=O)CN(Cc1ccccc1)S(=O)(=O)c1ccc(F)cc1	GPR151 activ 5.3 | GPR151 confirm inactive | GPR119 counter inactive
NC(=O)c1c(NC(=O)c2ccccc2Cl)sc2c1CCCC2	none
COc1ccc(-c2cc3nc(C)c(C)c(Cl)n3n2)cc1	none
CNC(=S)N1CCN(c2ccc(F)cc2)CC1	none
Cc1ccccc1NCC(=O)N/N=C/c1cccc(O)c1	none
CCOc1ccc(CN2CCN(Cc3ccccc3OC)CC2)cc1	none
Cc1cc(C=C2C(=O)N(C)C(=O)N(C)C2=O)c(C)n1-c1ccc(Cl)c(C(=O)O)c1	none
CCCCOc1ccc(OCC(=O)N/N=C/c2cccc(OC)c2)cc1	GPR151 activ 5.7 | GPR151 confirm inactive | GPR119 counter inactive
O=c1c2cnn(-c3ccccc3)c2ncn1C/C=C/c1ccccc1	GPR151 activ 8.3 | GPR151 confirm inactive | GPR119 counter inactive
COc1ccc(C2C3C(C)=NN=C3CC(C)(O)C2C(C)=O)cc1 (configuration not stated)	GPR151 activ 6.6 | GPR151 confirm inactive | GPR119 counter inactive
CCOc1ccccc1CN1CCN(Cc2cccc(F)c2)CC1CCO (configuration not stated)	GPR151 activ 5.4 | GPR151 confirm inactive | GPR119 counter inactive
O=C(Cn1ncc2ccccc21)Nc1ccccc1Br	none
CCOC(=O)C1=CN(C(C)C)C=C(C(=O)OCC)C1c1ccc(OC)cc1OC	GPR151 activ 5.4 | GPR151 confirm inactive | GPR119 counter inactive
CC(=O)Oc1ccc(/C=C2\N=C(c3cccc(C)c3)OC2=O)cc1OC(C)=O	GPR151 activ 7.6 | GPR151 confirm inactive | GPR119 counter inactive
C=CCNC(=O)c1ccccc1NC(=O)CN(c1cccc(Cl)c1C)S(C)(=O)=O	GPR151 activ 5.2 | GPR151 confirm inactive | GPR119 counter inactive
COc1cc(C(=O)Nc2ccccc2C(F)(F)F)cc(OC)c1OC	none
O=C(O)CCN1C(=O)C(=O)/C(=C(\O)c2ccccc2)C1c1cccc([N+](=O)[O-])c1 (configuration not stated)	none
CC1=CCC2C(=O)N(C(C)c3ccccc3)C(=O)C2C1 (configuration not stated)	GPR151 activ 7.5 | GPR151 confirm inactive | GPR119 counter inactive
COC(=O)c1ccc(Nc2nc(C)c([N+](=O)[O-])c(Nc3ccc(C(=O)OC)cc3)n2)cc1	GPR151 activ 13 | GPR151 confirm inactive | GPR119 counter inactive
Cc1ccc(-c2csc3ncnc(N4CCC(C(N)=O)CC4)c23)cc1	none
Cc1ccc(O)c(NC(=O)c2cnn3cc(Br)cnc23)c1	GPR151 activ 7.5 | GPR151 confirm inactive | GPR119 counter inactive
CCCOc1ccc(-c2nnc(SCC(N)=O)n2-c2ccccc2)cc1	GPR151 activ 5.3 | GPR151 confirm inactive | GPR119 counter inactive
CS(=O)(=O)N(CC(=O)Nc1cccc(F)c1)c1ccccc1Cl	GPR151 activ 5.0 | GPR151 confirm inactive | GPR119 counter inactive
COc1nc(NCCO)nc(-c2c(C)nn(C)c2C)n1	GPR151 activ 14 | GPR151 confirm inactive | GPR119 counter inactive
O=C(CSCCc1ccccn1)Nc1ccccc1Cl	GPR151 activ 8.0 | GPR151 confirm inactive | GPR119 counter inactive
COc1c(Cl)cc(C(=O)Nc2cccc(C(=O)O)c2)cc1Cl	GPR151 activ 5.7 | GPR151 confirm inactive | GPR119 counter inactive
CCc1ccccc1NC(=O)CN(Cc1ccc(Br)cc1)S(=O)(=O)c1ccccc1	none
O=C(NCc1ccccc1)c1cnc(-c2ccccc2)s1	GPR151 activ 6.6 | GPR151 confirm inactive | GPR119 counter inactive
COC(=O)COc1ccc(S(=O)(=O)N(C)Cc2ccccc2)cc1	none

Compound activity: PubChem BioAssay, The Scripps Research Institute Molecular Screening Center
